Source: PubChem BioAssay (NCI)
“And” between values parts separate entries of the source, which are not always exact repeats. Identical values can stand only once. The panel holds about 83,000 compounds, 20% with a hit somewhere; the sample as a whole holds those more often.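 Negative percent growth values reflect cell death: -40 means 40% of the cells present at the start died, and -100 means all died.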 The source made the active and inactive calls. How the source made its calls: active means growth percent below 10; inactive means the rest.

Tests used:
Assay in all cases: NCI-60 one-dose screen, 48 h (100 = growth as untreated, 0 = no growth, -100 = all killed)
Conditions in all cases: 10 µM unless noted
[1] = system: NCI/ADR-RES ovarian
[2] = system: T-47D breast
[3] = system: BT-549 breast
[4] = system: MDA-MB-435 melanoma
[5] = system: SW-620 colon
[6] = system: MCF7 breast
[7] = system: HCT-116 colon
[8] = system: HCC-2998 colon
[9] = system: KM12 colon

Row | SMILES | growth [1] | growth [2] | growth [3] | growth [4] | growth [5] | growth [6] | growth [7] | growth [8] | growth [9]
1 | C[C@]12CCC3[C@@H](C[C@@H]4SC(Nc5ccccc5)=N[C@@]45CC(=O)CC[C@]35C)[C@@H]1CCC2=O (some centres not stated) | 9.86% (active) | -27.4% (active) | -19.9% (active) | 1.11% (active) | -17.9% (active) | 15.4% (inactive) | -85.5% (active) | -32.7% (active) | 23.2% (inactive)
2 | O=C(O)C(Br)CBr (configuration not stated) | 101% (inactive) | 89.6% (inactive) | 100% (inactive) | 103% (inactive) | 105% (inactive) | 87.9% (inactive) | 94.8% (inactive) | – | 104% (inactive)
3 | CN1CCc2cc3c(cc2C1O)OCO3 (configuration not stated) | 95.9% (inactive) and 107% (inactive) | 69.3% (inactive) and 102% (inactive) | -78.9% (active) and 100% (inactive) | 37.8% (inactive) and 102% (inactive) | 96.1% (inactive) and 100% (inactive) | – | 104% (inactive) and 101% (inactive) | 102% (inactive) and 108% (inactive) | 57.8% (inactive) and 103% (inactive)
4 | CNC(=O)Oc1ccc(Cl)cc1SSc1cc(Cl)ccc1OC(=O)NC | 81.2% (inactive) | 57.2% (inactive) | 96.4% (inactive) | 75.5% (inactive) | 87.2% (inactive) | 91.8% (inactive) | 91.2% (inactive) | 99.8% (inactive) | 98.5% (inactive)
5 | COC[C@H]1OC(=O)c2coc3c2[C@@]1(C)C1=C(C3=O)[C@@H]2CCC(=O)[C@@]2(C)C[C@H]1OC(C)=O | 52.5% (inactive) | -2.63% (active) | 26.3% (inactive) | 60.3% (inactive) | 53.4% (inactive) | 21.5% (inactive) | 45.7% (inactive) | – | 51.2% (inactive)
6 | CCC(Br)(CC)C(=O)NC(N)=O | 116% (inactive) | 101% (inactive) | 108% (inactive) | 102% (inactive) | 110% (inactive) | 94.6% (inactive) | 93% (inactive) | 105% (inactive) | 104% (inactive)
7 | CO[C@H]1[C@H](O[C@@H]2C[C@@H]3C/C=C/C(=O)O[C@@H](CO)C[C@H](O)[C@@H]4C[C@H](C)[C@H](C/C=C\C=C\[C@H](C)C[C@H](C2)O3)O4)O[C@@H](C)[C@H](O)[C@H]1O | 55.8% (inactive) | 20.8% (inactive) | 53.9% (inactive) | 64.3% (inactive) | 76.6% (inactive) | – | 57% (inactive) | 53.6% (inactive) | 68.1% (inactive)
8 | C=CC1CN2CCC1CC2C(O)c1ccnc2ccccc12 (configuration not stated) | -15.5% (active) | 135% (inactive) | 181% (inactive) | 128% (inactive) | 112% (inactive) | 116% (inactive) | 110% (inactive) | – | 115% (inactive)
9 | CCC1(NC(=O)c2cc(F)c(F)c(F)c2F)C(=O)NC(=O)N(C(C)C)C1=O (configuration not stated) | 105% (inactive) | 214% (inactive) | 72.9% (inactive) | 59.8% (inactive) | 62.7% (inactive) | 96.4% (inactive) | 99% (inactive) | -55.8% (active) | 139% (inactive)
10 | O=NN1CCCCC1 | 110% (inactive) | 102% (inactive) | 104% (inactive) | 118% (inactive) | 107% (inactive) | 90.8% (inactive) | 108% (inactive) | – | 104% (inactive)
11 | CN1C2CCC1[C@@H](COC(=O)c1ccccc1)[C@@H](O)C2 (some centres not stated) | 110% (inactive) | 124% (inactive) | 143% (inactive) | 121% (inactive) | 111% (inactive) | – | 101% (inactive) | 105% (inactive) | 103% (inactive)
12 | CCOC(=O)C1C(C=C(C)C)C1(C)C (configuration not stated) | 99.1% (inactive) | 115% (inactive) | 104% (inactive) | 102% (inactive) | 89.3% (inactive) | 112% (inactive) | 108% (inactive) | 96% (inactive) | 94.5% (inactive)
13 | O=C(Cc1ccccc1)c1ccccc1 | 105% (inactive) | 100% (inactive) | 100% (inactive) | 102% (inactive) | 96.6% (inactive) | 92% (inactive) | 101% (inactive) | 114% (inactive) | 99.8% (inactive)
14 | CCCCn1c(=O)c(C(=O)NCc2ccccc2Cl)c(O)c2ccccc21 | 56.2% (inactive) | 85.6% (inactive) | 47.9% (inactive) | 98.5% (inactive) | 78.8% (inactive) | 64.4% (inactive) | 21.4% (inactive) | 93.4% (inactive) | 83.8% (inactive)
15 | CC12CCC3C4CCC(=O)C=C4CCC3C1CC1CC(=O)OC12 (configuration not stated) | 101% (inactive) | 101% (inactive) | 107% (inactive) | 112% (inactive) | 102% (inactive) | – | 97.1% (inactive) | 110% (inactive) | 96% (inactive)
16 | CC1(C)CN=C(NN=C(/C=C/c2ccc(C(F)(F)F)cc2)/C=C/c2ccc(C(F)(F)F)cc2)NC1 | -68.4% (active) | -86.1% (active) | -16.8% (active) | -83.6% (active) | -52.6% (active) | -99.5% (active) | -85.8% (active) | – | -86.8% (active)
17 | Cc1cc2c(cc1-c1ccnc(/C=C/C(=O)O)c1)C(C)(C)CCC2(C)C | 87.8% (inactive) | 92.4% (inactive) | 64.5% (inactive) | 92.5% (inactive) | 95.9% (inactive) | – | 75.1% (inactive) | 103% (inactive) | 86.3% (inactive)
18 | C[C@]12C[C@H](c3ccoc3)OC(=O)[C@H]1CC[C@@]1(C)[C@@H]2[C@H]2C=C[C@]1(O)C(=O)O2 | 106% (inactive) | 103% (inactive) | 86.5% (inactive) | 98.1% (inactive) | 109% (inactive) | 92.7% (inactive) | 76.6% (inactive) | 103% (inactive) | 104% (inactive)
19 | CC[C@H](C)[C@H](NC(=O)[C@H]1CCCCN1C)C(=O)N(C)[C@H](C[C@@H](OC(C)=O)c1nc(C(=O)NC23C4C5C2C2C3C4C52C(=O)OC)cs1)C(C)C (some centres not stated) | 10.9% (inactive) | 73.3% (inactive) | -36% (active) | -0.902% (active) | 41.9% (inactive) | 13.7% (inactive) | 7.22% (active) | 9.29% (active) | -3.83% (active)
20 | O=C1NC(=O)C(=C/C=C/c2ccccc2)C(=O)N1 | -29.1% (active) | 32.2% (inactive) | 36.6% (inactive) | 3.9% (active) | -76.4% (active) | 14.2% (inactive) | -78.5% (active) | 62.1% (inactive) | -40.1% (active)
21 | CCN1C(=O)CC(=O)N(CC)C1=S | 73.9% (inactive) | 98.1% (inactive) | 94.5% (inactive) | 105% (inactive) | 108% (inactive) | 100% (inactive) | 93.8% (inactive) | – | 106% (inactive)
22 | O=C1c2ccccc2C(=O)N1N1CC1c1ccccc1 (configuration not stated) | 104% (inactive) | 89.2% (inactive) | 99% (inactive) | 102% (inactive) | 105% (inactive) | – | 95.4% (inactive) | 103% (inactive) | 104% (inactive)
23 | CC1OC(=O)C(C(C)C)NC(=O)C(C(C)C)OC(=O)C(C(C)C)NC(=O)C(C)OC(=O)C(C(C)C)NC(=O)C(C(C)C)OC(=O)C(C(C)C)NC(=O)C(C)OC(=O)C(C(C)C)NC(=O)C(C(C)C)OC(=O)C(C(C)C)NC1=O (configuration not stated) | 0.571% (active) | -15.2% (active) | -42.5% (active) | 3.94% (active) | 3.61% (active) | -31.7% (active) | -69% (active) | -16.5% (active) | 0.9% (active)
24 | O=C(O)c1ccccc1N(CCO)CCCl | 95.1% (inactive) | 87.6% (inactive) | 95.9% (inactive) | 112% (inactive) | 107% (inactive) | – | 95.3% (inactive) | 103% (inactive) | 103% (inactive)
25 | C[C@@H]1C/C=C\C(=O)O[C@H](/C=C/C#C/C=C/C(C)(C)[C@@H](O)c2cccc(O)c2Br)[C@@H](C)/C=C/[C@H](C)C[C@H](OC(N)=O)C1 | 33.5% (inactive) | 12.6% (inactive) | 43.8% (inactive) | 19.2% (inactive) | 30.4% (inactive) | 18.6% (inactive) | 14.2% (inactive) | 28.2% (inactive) | 40.3% (inactive)
26 | COC1C(O)CC(OC2CC(Oc3cc4cc5c(c(O)c4c(O)c3C)C(=O)[C@@H](OC3CC(OC4CC(OC6CC(C)(O)C(OC(C)=O)C(C)O6)C(O)C(C)O4)C(O)C(C)O3)[C@H]([C@H](OC)C(=O)[C@@H](O)[C@@H](C)O)C5)OC(C)C2OC(C)=O)OC1C (some centres not stated) | -33.9% (active) | -7.93% (active) | -68.3% (active) | -100% (active) | -16.1% (active) | -18.4% (active) | 0.84% (active) | – | -34.6% (active)
27 | CC[C@H](C)[C@H](NC(=O)[C@H]1CCCCN1C)C(=O)N(C)[C@H](C[C@@H](OC(C)=O)c1nc(C(=O)N[C@@H](Cc2ccccc2)C[C@H](C)C(=O)O)cs1)C(C)C | 12.2% (inactive) | 70.5% (inactive) | -37.2% (active) | -10.9% (active) | 35.2% (inactive) | – | 5.71% (active) | 13.7% (inactive) | 0.294% (active)
28 | O=C(NC1=NCC[Se]1)c1ccccc1O | 21.5% (inactive) | 79.4% (inactive) | 82.1% (inactive) | 48.3% (inactive) | 72.9% (inactive) | 51.4% (inactive) | 20.3% (inactive) | 90% (inactive) | 71.5% (inactive)
